The source of these data is PubChem BioAssay (NCATS).

A short description of assay [1]: Primary qHTS for small molecule stabilizers of the endoplasmic reticulum resident proteome: Secreted ER Calcium Modulated Protein (SERCaMP) assay (AID 1508630). The essentials: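 The SH-SY5Y reporter protocol was run at 3 concentrations up to 38.3 uM (primary) or 11 concentrations (follow-up): 16 h compound, 100 nM thapsigargin for 4 h, then extracellular luciferase luminescence.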
(Quantitative high-throughput screening tests each substance at several concentrations.)

The nature of assay [2]: Cell Viability qHTS for small molecule stabilizers of the endoplasmic reticulum resident proteome (AID 1508629).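 Note: human SH-SY5Y neuroblastoma cells carrying the GLuc-SERCaMP reporter; compound exposure about 46 h in total before the viability read.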 Conditions: cell viability counter-screen, 100 nM thapsigargin for final 4 h.
Assay [3] concerns the target Papain (Carica papaya) (UniProt P00784). The assay is described as follows: Primary qHTS assay for inhibitors of the protease papain (AID 1645873).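 Note: papain turnover of Z-FR-AMC read as the AMC fluorescence gain over 10 min.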
Assay [4] in a line: Confirmatory qHTS for small molecule stabilizers of the endoplasmic reticulum resident proteome: Secreted ER Calcium Modulated Protein (SERCaMP) assay (AID 1508628). Note: potency is the fitted concentration of half-maximal effect; nearly all actives have a fitted effect of over 40% in size. Put shortly:
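Reporter secretion upon ER calcium depletion (100 nM thapsigargin, 4 h, 37C) is measured as medium luminescence with coelenterazine, after 16 h compound pretreatment of SH-SY5Y-GLuc-SERCaMP cells; primary at three concentrations up to 38.3 uM, follow-up at 11 (up to 76.6 uM).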

Assay [5] in a line: Primary qHTS for inhibitors of nuclear receptor binding SET domain protein 2 (NSD2) in an isogenic RCH-ACV NSD2 p.E1099K mutant (9B) (AID 1645876). Note: potency is the fitted concentration of half-maximal effect; nearly all actives have a fitted effect of over 70% in size.
The nature of assay [6]: Primary qHTS for inhibitors of nuclear receptor binding SET domain protein 2 (NSD2) in an RCH-ACV wild type WT cells (2C) (AID 1645877). Note: potency is the fitted concentration of half-maximal effect; nearly all actives have a fitted effect of over 70% in size.
Assay [7] has as its target Catechol O-methyltransferase (Homo sapiens) (UniProt P21964). As to the kind of experiment: Confirmatory Screen for Target Class Profiling of Small Molecule Inhibitors of Methyltransferases (AID 1745852; calls by dose curve). Conditions: MTase-Glo luminescence, SAH detection, recombinant enzyme; measured here: COMT max response; stronger effect = lower value.
Assay [8] deals with Guanidinoacetate N-methyltransferase (Homo sapiens) (UniProt Q14353). Described as above. Conditions: MTase-Glo luminescence, SAH detection, recombinant enzyme; activity change, negative = inhibition: at 57.3 µM (top of the series) unless noted.

Where “and” joins values, the source holds several entries; their conditions need not be identical. Identical values can stand only once. Records with an inconclusive call do not appear. A call without a number means that no potency is given here. Calls of active or inactive are those of the source. Unless noted, calls come from the whole dose curve; as a rule, active = well fitted curve in the direction sought with a large enough effect; inconclusive = small, poorly fitted or top-dose-only effect, or another doubt; inactive = no such curve, though single readings can be large; an effect the other way counts as inactive or inconclusive.

Sequence of Papain (Carica papaya) (P00784 whole entry, looked up): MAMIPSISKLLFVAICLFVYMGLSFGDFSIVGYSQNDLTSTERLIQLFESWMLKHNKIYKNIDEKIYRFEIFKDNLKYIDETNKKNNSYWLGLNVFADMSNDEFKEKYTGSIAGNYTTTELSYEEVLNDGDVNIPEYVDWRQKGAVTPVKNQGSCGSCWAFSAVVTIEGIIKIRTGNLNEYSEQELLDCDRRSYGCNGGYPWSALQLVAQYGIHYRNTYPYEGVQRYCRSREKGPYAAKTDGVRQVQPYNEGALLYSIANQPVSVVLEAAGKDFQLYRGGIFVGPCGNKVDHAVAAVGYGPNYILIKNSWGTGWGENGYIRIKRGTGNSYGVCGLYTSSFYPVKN
Sequence of Catechol O-methyltransferase (Homo sapiens) (P21964 whole entry, looked up): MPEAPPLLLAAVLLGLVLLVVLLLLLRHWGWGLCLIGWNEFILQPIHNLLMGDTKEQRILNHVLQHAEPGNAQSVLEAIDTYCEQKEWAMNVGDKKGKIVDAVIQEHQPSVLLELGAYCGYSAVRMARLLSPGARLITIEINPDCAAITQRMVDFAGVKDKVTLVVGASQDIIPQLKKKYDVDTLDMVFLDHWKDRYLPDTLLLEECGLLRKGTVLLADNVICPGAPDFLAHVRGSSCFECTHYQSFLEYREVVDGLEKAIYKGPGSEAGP

`CC1(C)S[C@@H]2[C@H](N)C(=O)N2[C@H]1C(=O)O`: in assay [1], the outcome was “inactive”.

With `C=CCN1CC[C@]23c4c5ccc(O)c4O[C@@H]2/C(=N/N=C2\CC[C@@]4(O)C6Cc7ccc(O)c8c7[C@@]4(CCN6CC=C)[C@@H]2O8)CC[C@@]3(O)C1C5`, the outcome in assay [1] was “inactive”.

Turning to `O[C@H]1[C@H]2[C@H](O)CCCN2C[C@H]1O`, the max response in assay [2] was 13.7% (inactive) and 34.4% (inactive).

As to `c1ccc2c(c1)[I+]c1ccccc1-2`, the outcome in assay [1] was “inactive”.

For `Nc1ccc(CCN2CCN(c3cccc(C(F)(F)F)c3)CC2)cc1`, in assay [2], the max response was 11.7% (inactive). In addition, the outcome in assay [1] was “inactive”. Besides, in assay [3], the Potency result is “inactive”.

With `N#C/C(=C/c1ccc(O)c(O)c1)C(N)=S`, the Potency in assay [4] is 10 µM (active); in assay [5], 8.2 µM (active); in assay [6], 9.2 µM (active). The Potency result in assay [3] was “inactive”. The activity in assay [7] amounted to 52.2%. Moreover, in assay [8], the activity change, negative = inhibition is -6.16%.

For the molecule `COc1cc(CC(C)N)c(OC)cc1I` (centres undefined), in assay [1], the outcome is “inactive”.

Take `CCN(CCCl)Cc1ccccc1Br`: in assay [1], the outcome is “inactive”.

In the case of `Cc1c2ccncc2c(C)c2c1[nH]c1ccccc12`, the outcome in assay [1] is “inactive”. Besides, the Potency result in assay [3] was “inactive”.

`O=S1(=O)N(CCN2CC=C(c3c[nH]c4cc(F)ccc34)CC2)c2cccc3c2N1CCC3`: in assay [1], the outcome was “inactive”. For the same molecule, the Potency entry in assay [3] was “inactive”.

Regarding `O=C1CC[C@@]2(O)C3Cc4ccc(O)c5c4C2(CCN3CC2CC2)[C@H]1O5` (some centres undefined), in assay [1], the outcome is “inactive”. The Potency result in assay [3] is “inactive”.

For `CN(C(=O)Cc1ccc(Cl)c(Cl)c1)C(CN1CCCC1)c1cccc(OCC(=O)O)c1` (centres undefined), the outcome in assay [1] is “inactive”. Besides, in assay [3], the Potency result was “inactive”.

For the molecule `CO[C@H]1CC=C2CCN3CCC4=C(CC(=O)OC4)[C@]23C1`, in assay [1], the outcome is “inactive”. The Potency result in assay [3] is “inactive”.

With `N[C@@H](Cn1oc(=O)[nH]c1=O)C(=O)O`, the outcome in assay [1] is “inactive”. Further, the Potency result in assay [3] is “inactive”.

Take `C[N+]1(C)CCN(c2ccccc2)CC1`: in assay [1], the outcome was “inactive”. Also, the Potency entry in assay [3] was “inactive”.

Turning to `C[C@@H]1O[C@@H](O[C@H]2C[C@@H](O)[C@]3(CO)[C@@H]4C(CC[C@]3(O)C2)[C@@]2(O)CC[C@H]([C@@H]3COC(=O)C3)[C@@]2(C)C[C@H]4O)[C@H](O)[C@H](O)[C@H]1O` (some centres undefined), the outcome in assay [1] was “inactive”. The Potency result in assay [3] is “inactive”.

Take `CCCN(CCC)[C@@H]1CCc2cccc(O)c2C1`: the outcome in assay [1] is “inactive”. Further, in assay [3], the Potency entry was “inactive”.

On to `NC(=O)c1ccc(OCC(O)CN2CC=C(c3ccc(F)cc3)CC2)cc1` (centres undefined), for which, in assay [1], the outcome was “inactive”. In addition, in assay [3], the Potency entry is “inactive”.

On to `NC(=O)c1cc(N2CC2)c([N+](=O)[O-])cc1[N+](=O)[O-]`, for which the outcome in assay [1] is “inactive”. The Potency entry in assay [3] was “inactive”.

`C=CCN1CCC23c4c5ccc(O)c4O[C@H]2C(=O)CC[C@@]3(O)C1C5` (some centres undefined): in assay [1], the outcome was “inactive”. Moreover, the Potency result in assay [3] was “inactive”.

Take `C[C@H](Cc1ccc2c(c1)OC(C(=O)O)(C(=O)O)O2)NC[C@H](O)c1cccc(Cl)c1`: the outcome in assay [1] was “inactive”. In addition, the Potency entry in assay [3] was “inactive”.

As for `COc1ccc(CNC(=O)/C=C/c2ccc3[nH]cc(CCN(C)C)c3c2)cc1`, in assay [1], the outcome was “inactive”. Moreover, the Potency result in assay [3] was “inactive”.

As for `CN1CCC(c2c[nH]c3ccc(O)cc23)CC1`, in assay [1], the outcome is “inactive”. For the same molecule, the Potency entry in assay [3] was “inactive”.

For `COC(=O)N1CCN(C(=O)Cc2ccc(Cl)c(Cl)c2)C(CN2CCCC2)C1` (centres undefined), in assay [1], the outcome is “inactive”. For the same molecule, the Potency entry in assay [3] was “inactive”.

As for `CCOC(=O)c1ncn2c1[C@@H]1CCCN1C(=O)c1cc(OC)ccc1-2`, the outcome in assay [1] was “inactive”. Besides, in assay [3], the Potency result is “inactive”.
